Test results published in PubChem BioAssay (Tox21).
Records with an inconclusive call do not appear. Activity calls are given as the source filed them. Unless noted, calls come from the whole dose curve; as a rule, active = well fitted curve in the direction sought with a large enough effect in the repeat runs; inconclusive = weak or mixed curves; inactive = no such curve, though single readings can be large; an effect the other way counts as inactive or inconclusive.

Assays:
[1] = qHTS assay to identify small molecule antagonists of the glucocorticoid receptor (GR) signaling pathway - cell viability counter screen (AID 720693); note: nearly all actives have a fitted effect of over 55% in size
[2] = qHTS assay for identifying genotoxic compounds that show differential cytotoxicity against isogenic chicken DT40 cell lines with known DNA damage response pathways - Rev3 mutant cell line (AID 743014); note: nearly all actives have a fitted effect of over 55% in size; note: potency is the fitted concentration of half-maximal effect
[3] = qHTS assay to identify small molecule antagonists of the androgen receptor (AR) signaling pathway - cell viability counter screen (AID 743033; note: nearly all actives have a fitted effect of over 45% in size)
[4] = molecular target: Androgen receptor (Homo sapiens) (UniProt P10275); assay: qHTS assay to identify small molecule antagonists of the androgen receptor (AR) signaling pathway (AID 743035; active = well fitted inhibition curve with a large enough effect in the signal ratio in the repeat runs, not every such curve was filed as active; the % refers to the signal ratio)
Summary of the method: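 Quantitative HTS of the Tox21 10K library used HEK293 AR-UAS-bla cells stimulated with R1881 alongside compound for 16 h at 37C, followed by beta-lactamase FRET detection (LiveBLAzer B/G, 2 h, RT).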

[5] = molecular target: Androgen receptor (Homo sapiens) (UniProt P10275); assay: qHTS assay to identify small molecule agonists of the androgen receptor (AR) signaling pathway (AID 743036; active = well fitted activation curve with a large enough effect in the signal ratio in the repeat runs, with a control signal flat, not every such curve was filed as active; the % refers to the signal ratio)
Summary of the method: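 Following a 4 h settling period, AR-UAS-bla HEK293 cells were dosed with compounds for 16 h at 37C. A 2 h room-temperature incubation with LiveBLAzer B/G FRET substrate preceded the fluorescence measurement.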

[6] = molecular target: Androgen receptor (Homo sapiens) (UniProt P10275); assay: qHTS assay to identify small molecule agonists of the androgen receptor (AR) signaling pathway using the MDA cell line (AID 743040; note: nearly all actives have a fitted effect of over 20% in size)
Summary of the method: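 Luciferase read-out, ONE-Glo, 30 min RT. Cells: MDA-kb2 AR-luc, MMTV promoter with AR and GR response elements. Compound exposure 16 h, 37C, 0% CO2, after 5 h pre-incubation. qHTS agonist mode.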

[7] = qHTS assay to identify small molecule antagonists of the androgen receptor (AR) signaling pathway using the MDA cell line - cell viability counter screen (AID 743041; note: nearly all actives have a fitted effect of over 45% in size)
Summary of the method: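 Cytotoxicity counter screen: MDA-kb2 AR-luc cells, compound + R1881, 16 h, 37C, 0% CO2; CellTiter-Fluor added at 15.5 h, fluorescence read after 30 min.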

[8] = molecular target: Androgen receptor (Homo sapiens) (UniProt P10275); assay: qHTS assay to identify small molecule antagonists of the androgen receptor (AR) signaling pathway using the MDA cell line (AID 743042; note: nearly all actives have a fitted effect of over 55% in size)
Summary of the method: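 MDA-kb2 breast carcinoma cells carrying MMTV-luciferase (AR/GR responsive) were co-treated with compounds and the agonist R1881 for 16 h at 37C. Inhibition read as ONE-Glo luminescence; CellTiter-Fluor fluorescence measured in parallel for cytotoxicity.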

[9] = tested on: thyroid hormone receptor (rat, GH3 cells); assay: qHTS assay to identify small molecule agonists of the thyroid receptor (TR) signaling pathway (AID 743066; calls by dose curve)
[10] = qHTS assay to identify small molecule antagonists of the estrogen receptor alpha (ER-alpha) signaling pathway - cell viability counter screen (AID 743074; calls by dose curve;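 note: HEK293 cells carrying ER-alpha-UAS-bla reporter stimulated with 17beta-estradiol; nearly all actives have a fitted effect of over 45% in size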; note: potency is the fitted concentration of half-maximal effect)
[11] = molecular target: Estrogen receptor (Homo sapiens) (UniProt P03372); assay: qHTS assay to identify small molecule agonists of the estrogen receptor alpha (ER-alpha) signaling pathway (AID 743075; calls by dose curve;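 note: HEK293 GripTite cells with ER-alpha and UAS-driven beta-lactamase reporter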)
[12] = molecular target: Estrogen receptor (Homo sapiens) (UniProt P03372); assay: qHTS assay to identify small molecule agonists of the estrogen receptor alpha (ER-alpha) signaling pathway using the BG1 cell line (AID 743079); note: nearly all actives have a fitted effect of over 20% in size; note: potency is the fitted concentration of half-maximal effect
[13] = qHTS assay to identify small molecule antagonists of the estrogen receptor alpha (ER-alpha) signaling pathway using the BG1 cell line (AID 743080; calls by dose curve;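 note: BG1 cells stimulated with 17beta-estradiol alongside compound; series mostly up to about 70 µM; nearly all actives have a fitted effect of over 25% in size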)
Summary of the method: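 Endogenous full-length ER-alpha in BG1-Luc-4E2 cells drives a stably integrated 4×ERE luciferase gene; compounds were tested against 17beta-estradiol over 21.5 h, with luminescence and multiplexed viability fluorescence recorded.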

[14] = qHTS assay to identify small molecule antagonists of the estrogen receptor alpha (ER-alpha) signaling pathway using the BG1 cell line - cell viability counter screen (AID 743081);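 note: compound given together with 17beta-estradiol as the ER stimulus; nearly all actives have a fitted effect of over 45% in size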; note: potency is the fitted concentration of half-maximal effect; for activity change, negative = cytotoxicity: series mostly up to about 70 µM
Aromatase (Homo sapiens) = Aromatase (Homo sapiens) (UniProt P11511); assay: qHTS assay to identify aromatase inhibitors (AID 743083); note: series mostly up to about 70 µM; nearly all actives have a fitted effect of over 55% in size
[15] = qHTS assay to identify small molecule antagonists of the thyroid receptor (TR) signaling pathway - cell viability counter screen (AID 743064); note: nearly all actives have a fitted effect of over 50% in size; note: potency is the fitted concentration of half-maximal effect
Summary of the method: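 CellTiter-Fluor readout, 30 min at 37 °C/5% CO2, following 23.5 h incubation of GH3.TRE-Luc cells with test compound and 1 nM T3 (final).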

[16] = qHTS assay to identify small molecule antagonists of the thyroid receptor (TR) signaling pathway (AID 743065); note: nearly all actives have a fitted effect of over 55% in size; note: potency is the fitted concentration of half-maximal effect; for activity, negative = inhibition: series mostly up to about 70 µM
Summary of the method: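 GH3.TRE-Luc rat pituitary cells (two TREs driving luciferase) were dosed with compound, then stimulated with 1 nM T3 (final) for 23.5 h at 37 C. ONE-Glo luminescence was the read-out, with CellTiter-Fluor fluorescence as the cytotoxicity counter-screen.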

[17] = molecular target: Estrogen receptor (Homo sapiens) (UniProt P03372); assay: qHTS assay to identify small molecule antagonists of the estrogen receptor alpha (ER-alpha) signaling pathway (AID 743069; active = well fitted curve in the direction sought with a large enough effect in the signal ratio in the repeat runs, not every such curve was filed as active; the % refers to the signal ratio)
Summary of the method: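 Beta-lactamase FRET fluorescence is read after 2 hr at room temperature with LiveBLAzer B/G substrate. Before that, ER-alpha-bla HEK293 cells sit 4 hr after plating, then receive compound plus 17beta-estradiol and incubate 18 hr at 37C.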

[18] = qHTS assay for identifying genotoxic compounds that show differential cytotoxicity against isogenic chicken DT40 cell lines with known DNA damage response pathways - Rad54/Ku70 mutant cell line (AID 743015); note: nearly all actives have a fitted effect of over 60% in size; note: potency is the fitted concentration of half-maximal effect
[19] = qHTS assay for identifying genotoxic compounds that show differential cytotoxicity against isogenic chicken DT40 cell lines with known DNA damage response pathways - wild type cell line (AID 743012); note: nearly all actives have a fitted effect of over 60% in size; note: potency is the fitted concentration of half-maximal effect
Summary of the method: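 Luminescent ATP viability signal (CellTiter-Glo, 30 min RT) recorded after wild type DT40 cells were incubated with compounds for 40 h at 37 C/5% CO2.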
% is set by controls: 0 for no effect and ±100 for the full control effect.

Sequence of Estrogen receptor (Homo sapiens) (P03372 whole entry, looked up): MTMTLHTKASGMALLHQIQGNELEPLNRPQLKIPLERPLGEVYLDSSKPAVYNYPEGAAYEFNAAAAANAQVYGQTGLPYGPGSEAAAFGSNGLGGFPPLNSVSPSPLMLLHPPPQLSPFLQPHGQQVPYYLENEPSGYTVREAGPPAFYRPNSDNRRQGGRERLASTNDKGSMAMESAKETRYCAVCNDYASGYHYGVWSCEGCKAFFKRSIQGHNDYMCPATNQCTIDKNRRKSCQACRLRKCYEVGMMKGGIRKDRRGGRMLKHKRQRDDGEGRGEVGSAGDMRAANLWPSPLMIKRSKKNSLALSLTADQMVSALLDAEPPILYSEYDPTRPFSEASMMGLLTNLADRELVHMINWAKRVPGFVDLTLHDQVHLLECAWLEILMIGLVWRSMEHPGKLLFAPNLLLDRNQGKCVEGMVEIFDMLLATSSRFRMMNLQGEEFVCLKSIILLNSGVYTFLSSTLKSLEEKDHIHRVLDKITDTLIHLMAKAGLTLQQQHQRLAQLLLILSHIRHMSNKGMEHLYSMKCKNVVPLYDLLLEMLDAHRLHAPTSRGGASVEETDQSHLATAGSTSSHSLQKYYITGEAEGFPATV
Sequence of Androgen receptor (Homo sapiens) (P10275 whole entry, looked up): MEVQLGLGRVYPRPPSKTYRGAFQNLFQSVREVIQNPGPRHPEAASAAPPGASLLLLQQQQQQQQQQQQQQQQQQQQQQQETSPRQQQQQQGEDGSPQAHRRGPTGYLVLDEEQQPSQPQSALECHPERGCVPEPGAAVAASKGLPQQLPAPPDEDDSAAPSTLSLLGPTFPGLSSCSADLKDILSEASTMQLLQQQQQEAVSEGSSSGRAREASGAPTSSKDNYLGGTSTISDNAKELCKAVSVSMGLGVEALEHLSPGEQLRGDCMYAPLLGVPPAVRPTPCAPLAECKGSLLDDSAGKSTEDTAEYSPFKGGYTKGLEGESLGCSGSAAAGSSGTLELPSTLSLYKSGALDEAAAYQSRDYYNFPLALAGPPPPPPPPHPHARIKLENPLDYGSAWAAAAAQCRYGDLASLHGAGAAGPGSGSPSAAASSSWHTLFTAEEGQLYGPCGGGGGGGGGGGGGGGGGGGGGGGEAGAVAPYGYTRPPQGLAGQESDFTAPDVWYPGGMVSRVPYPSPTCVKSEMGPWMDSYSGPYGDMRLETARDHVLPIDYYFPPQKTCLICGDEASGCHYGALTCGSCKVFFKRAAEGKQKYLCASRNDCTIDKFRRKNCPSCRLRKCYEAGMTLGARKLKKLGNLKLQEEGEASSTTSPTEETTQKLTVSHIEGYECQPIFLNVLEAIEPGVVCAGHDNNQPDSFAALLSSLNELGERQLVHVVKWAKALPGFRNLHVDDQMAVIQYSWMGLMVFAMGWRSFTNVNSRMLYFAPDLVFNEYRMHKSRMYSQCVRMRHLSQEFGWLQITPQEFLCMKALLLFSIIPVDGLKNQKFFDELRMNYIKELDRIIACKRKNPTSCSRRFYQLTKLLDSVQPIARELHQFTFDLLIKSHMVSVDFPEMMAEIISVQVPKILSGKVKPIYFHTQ
Sequence of Aromatase (Homo sapiens) (P11511 whole entry, looked up): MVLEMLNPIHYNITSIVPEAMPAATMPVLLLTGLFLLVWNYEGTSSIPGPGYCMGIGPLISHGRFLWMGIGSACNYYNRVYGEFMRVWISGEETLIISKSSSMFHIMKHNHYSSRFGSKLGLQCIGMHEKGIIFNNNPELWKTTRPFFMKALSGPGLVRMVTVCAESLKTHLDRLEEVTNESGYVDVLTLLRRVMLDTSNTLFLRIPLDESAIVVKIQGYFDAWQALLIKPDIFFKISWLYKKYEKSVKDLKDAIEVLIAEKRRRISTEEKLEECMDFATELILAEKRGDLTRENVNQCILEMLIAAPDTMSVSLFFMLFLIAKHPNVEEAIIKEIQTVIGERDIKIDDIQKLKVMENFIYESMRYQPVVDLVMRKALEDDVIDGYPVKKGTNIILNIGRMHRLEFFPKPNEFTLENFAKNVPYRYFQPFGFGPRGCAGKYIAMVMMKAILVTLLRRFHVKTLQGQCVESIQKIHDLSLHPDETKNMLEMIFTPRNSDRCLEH

O=C1CCN(c2ccccc2)N1
inactive: outcome [1] | outcome [3] | Potency [4] | outcome [5] | Potency [6] | Potency [7] | outcome [8] | outcome [9] | Potency [10] | outcome [11] | Potency [12] | outcome [13] | Potency [14] | Potency (Aromatase (Homo sapiens))
active: Potency [2] 68.8 µM

CC(C)(C)c1cccc(O)c1
inactive: outcome [1] | outcome [3] | Potency [4] | outcome [5] | Potency [6] | Potency [7] | outcome [8] | Potency [15] | Potency [16] | outcome [9] | Potency [17] | Potency [10] | outcome [11] | Potency [12] | outcome [13] | Potency [14] | Potency (Aromatase (Homo sapiens))
active: Potency [2] 61.1 µM

C[C@]12CCC(=O)C=C1CC[C@@H]1[C@@H]2CC[C@@]2(C)[C@H]1CC[C@]2(O)C(=O)CO
inactive: outcome [1] | Potency [7] | Potency [15] | outcome [9] | Potency [10] | outcome [11] | outcome [13] | Potency [14] | Potency (Aromatase (Homo sapiens))

COc1ccc(Nc2ccc(OC)cc2)cc1
inactive: outcome [1] | outcome [3] | Potency [7] | Potency [15] | Potency [16] | outcome [9] | Potency [17] | Potency [10] | outcome [11] | Potency [14] | Potency (Aromatase (Homo sapiens))
active: Potency [12] 3.93 µM

ICCc1ccccc1
inactive: outcome [1] | Potency [7] | Potency [15] | Potency [16] | outcome [9] | Potency [17] | Potency [10] | Potency [12] | outcome [13] | Potency [14] | Potency (Aromatase (Homo sapiens))

NC(Cc1ccc(F)cc1)C(=O)O (stereo not given)
inactive: viability change, negative = cytotoxic [1] -1.1% [at 7.04 µM] | activity change, negative = cytotoxicity [3] -0.148% [at 7.04 µM] | viability change, negative = cytotoxic [7] -1.4% [at 8.47 µM] | activation [9] -5.43% [at 8.08 µM] | activity, negative = cytotoxicity [10] -20% [at 6.72 µM] | activity change, negative = cytotoxicity [14] -2.97% [at 8.47 µM] | activity, negative = inhibition (Aromatase (Homo sapiens)) -6.6% [at 8.47 µM]
active: Potency [18] 1.87 µM

CN(C)CCOc1ccccc1Cc1ccccc1
inactive: outcome [1] | Potency [2] | outcome [3] | Potency [7] | outcome [9] | Potency [10] | Potency (Aromatase (Homo sapiens))
active: Potency [14] 2.37 µM

CCOc1ccc(NS(=O)(=O)c2ccc(N)cc2)nn1
inactive: Potency [19] | Potency [2] | Potency [18] | outcome [3] | Potency [7] | Potency [15] | outcome [9]

CN1CCN(c2c(F)cc3c(=O)c(C(=O)O)cn(CCF)c3c2F)CC1
inactive: outcome [1] | outcome [3] | Potency [7] | Potency [15] | Potency [16] | outcome [9] | Potency [17] | Potency [10] | outcome [11] | outcome [13] | Potency (Aromatase (Homo sapiens))

CCOC(=O)CS
inactive: outcome [1] | Potency [7] | Potency [15] | outcome [9] | Potency [10] | Potency [14] | Potency (Aromatase (Homo sapiens))

CCN(CC)CCOc1ccc(Cc2ccccc2)cc1
active: Potency [19] 0.473 µM | Potency [2] 0.188 µM | Potency [18] 0.376 µM | Potency [15] 11.9 µM | Potency [16] 10.6 µM | Potency [10] 26.8 µM | Potency [14] 29.8 µM
inactive: outcome [3] | Potency (Aromatase (Homo sapiens))

COc1cc2c(cc1N)oc1ccccc12
inactive: outcome [1] | outcome [3] | Potency [7] | Potency [15] | Potency [16] | outcome [9] | Potency [10] | Potency [14] | Potency (Aromatase (Homo sapiens))
active: Potency [18] 62.4 µM

O=C1N(c2ccccc2)c2ccccc2C1(Cc1ccncc1)Cc1ccncc1
inactive: outcome [1] | Potency [18] | outcome [3] | Potency [7] | Potency [15] | Potency [16] | outcome [9] | Potency [17] | outcome [11] | Potency [12] | outcome [13] | Potency [14] | Potency (Aromatase (Homo sapiens))

COc1cc(N)c(Cl)cc1C(=O)NC1CCN(Cc2ccccc2)CC1
inactive: outcome [1] | Potency [7] | Potency [15] | Potency [17] | Potency [10] | outcome [11] | Potency [12] | outcome [13] | Potency [14]

O=C(C(Cl)Cl)N1CCOC12CCCCC2
inactive: Potency [17] | Potency [10] | outcome [11] | Potency [12] | outcome [13] | Potency [14] | Potency (Aromatase (Homo sapiens))
active: Potency [2] 6.86 µM
